40 molecules from PubChem BioAssay AID493209 (National Center for Advancing Translational Sciences (NCATS), 2011) can be followed below.

Calls of active or inactive are those of the source.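 How the source made its calls: active means compounds that raised 12-lipoxygenase product formation in the cuvette follow-up test, with a fitted potency; inactive means the rest, inconclusive results apart.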

This assay deals with Polyunsaturated fatty acid lipoxygenase ALOX12 (Homo sapiens) (UniProt P18054). The experiment in a line: Activators of 12-hLO (12-human lipoxygenase): 12hLO Cuvette-Based Hit Validation Assay of Followup Compounds. As to conditions: purified 12-hLO, cuvette UV 234 nm product formation. The protocol: The enzyme activity of 12-hLO was determined by a direct measurement of product formation by monitoring the absorbance at 234 nm in a 2 mL cuvette. IC50 values of inhibitors were obtained by measuring the enzymatic rate at a variety of concentrations (Carroll et al, Segraves et al). This assay was used to validate active or inconclusive putative activators identified in the primary screen (see related BioAssay AIDs). Assay Provider: Holman, T.R., University of California, Santa Cruz Screening Center PI: Austin, Christopher P. Screening Center: NIH Chemical Genomics Center
Chain of Polyunsaturated fatty acid lipoxygenase ALOX12 (Homo sapiens) (P18054 whole entry, looked up): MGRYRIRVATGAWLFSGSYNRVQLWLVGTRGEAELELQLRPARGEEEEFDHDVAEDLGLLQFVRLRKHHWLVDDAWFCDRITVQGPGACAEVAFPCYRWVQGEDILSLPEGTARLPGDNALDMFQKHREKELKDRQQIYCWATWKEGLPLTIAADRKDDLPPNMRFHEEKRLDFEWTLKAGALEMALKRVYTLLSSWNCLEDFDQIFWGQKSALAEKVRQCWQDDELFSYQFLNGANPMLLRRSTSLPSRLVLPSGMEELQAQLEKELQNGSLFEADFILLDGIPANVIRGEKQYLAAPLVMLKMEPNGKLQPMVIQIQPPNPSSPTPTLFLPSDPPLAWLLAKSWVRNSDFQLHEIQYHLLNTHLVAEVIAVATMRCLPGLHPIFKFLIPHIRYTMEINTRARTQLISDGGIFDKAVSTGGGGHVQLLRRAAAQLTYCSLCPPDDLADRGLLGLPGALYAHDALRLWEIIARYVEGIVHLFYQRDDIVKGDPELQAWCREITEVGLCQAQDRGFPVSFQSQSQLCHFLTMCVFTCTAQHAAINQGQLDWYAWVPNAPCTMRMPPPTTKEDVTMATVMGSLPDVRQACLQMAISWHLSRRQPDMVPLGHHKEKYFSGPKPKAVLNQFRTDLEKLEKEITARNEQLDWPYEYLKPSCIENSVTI
For control experiments, 2 mL of substrate buffer (10 uM arachidonic acid / 25 mM HEPES / 0.01% (v/v) Triton X-100, pH 8.0) was aliquoted in a cuvette with a magnetic stir bar. After equilibrium was ensured, an aliquot of inhibitor solvent was added (DMSO), and equilibrium was once again assured. The reaction was started by adding enzyme to the cuvette and the reaction was followed until completed. The inhibition experiments were performed as above, except the actual inhibitory compound was added instead of vehicle. To achieve an IC50, typically 5 concentrations of the inhibitor were studied. If the inhibitor concentration was constant, then five different reaction volumes were used. Step \ Parameter \ Value \ Description 1; UV-Vis; 234 nm; Equilibration 2; Reagent; 2 mL; Substrate buffer 3; UV-Vis; 234 nm; Equilibration 4; Reagent; varies; Compound 5; UV-Vis; 234 nm; Equilibration 6; Reagent; 50-200 nM; Enzyme 12-hLO 7; UV-Vis; 234 nm; Enzymatic reaction Step \ Notes 1; Blank cuvette to air. 2; 10 uM AA, 25 mM HEPES, 0.01% Triton X-100, pH 8. 3; No change in absorbance ensured. 4; Compound vehicle or compound in various concentrations depending on potency. 5; No change in absorbance ensured. 6; Enzyme concentration to achieve reaction rate between 0.02 and 0.04 AU/s. 7; Enzymatic reaction visualized until completion.
As to `Cc1ccc(C(=O)/C=C/c2c[nH]c3ccccc23)cc1`, the result was inactive. On to `Oc1ccccc1-c1cc(-c2ccc3c(c2)OCCO3)n[nH]1`, for which the molecule was classed as inactive. In the case of `O=C(Nc1nnc(C2=COCCO2)o1)c1ccc(Cl)cc1`, the call was inactive. For the molecule `COc1ccc(NC2=NCC(Cc3ccc(Br)cc3)S2)cc1` (stereo not given), the result was inactive.

For the molecule `COc1ccc(/C=C/c2nc(-c3ccccc3O)n[nH]2)cc1`, the call was inactive. Take `CC1=NN(c2ccc(Cl)cc2)C(=O)C1C(c1ccccc1O)c1c(C)[nH]n(-c2ccc(Cl)cc2)c1=O` (stereo not given): the outcome was inactive.

On to `COc1cc(CNc2ccc(N3CCCC3)cc2)ccc1OCc1ccccc1`, for which the call was inactive. With `Cc1ccc(C(=O)Nc2nnc(-c3ccco3)o2)cc1C`, the outcome was inactive. Turning to `O=S(=O)(Nc1ccc(O)c(Sc2nc3ccccc3s2)c1)c1ccc(Cl)cc1`, the outcome was inactive. `COc1ccc(C(=O)Nc2cc(C(=O)c3ccccc3)c(C)oc2=O)cc1`: the Potency was 61.6 µM (active). For `CCc1ccc(S(=O)(=O)/N=C2/C=C(Sc3ncn[nH]3)C(=O)c3ccccc32)cc1`, the molecule was classed as inactive.

For the molecule `CC(Oc1ccc(Cl)cc1Cl)C(=O)NC1=NN(c2ccccc2)C(=O)C1` (stereo not given), the outcome was inactive. The same measure, in the same setting: in the case of `Cc1ccc(S(=O)(=O)Nc2nc(C)c(NC(=O)Nc3ccc(Cl)cc3Cl)s2)cc1` it was “inactive”; in that of `Oc1ccc(C2=Nn3c(nnc3-c3ccco3)SC2)cc1O`, “inactive”; in that of `Cc1[nH]nc(-c2ccc(O)cc2O)c1-c1ccc(Cl)cc1`, “inactive”. Turning to `Cc1ccc(NC(=O)Nc2cccs2)c(Cl)c1`, the call was inactive. With `Cc1nc(N)sc1-c1csc(N(C)c2ccc(O)cc2)n1`, the call was inactive.

In the case of `COc1ccc(-c2n[nH]c(C)c2-c2ccc(Cl)cc2)c(O)c1`, the call was inactive. As to `CCOC(=O)Cc1cc(=O)n(-c2nc3ccccc3s2)[nH]1`, the call was inactive. Consider `O=C1c2ccccc2NC(c2ccc(Cl)cc2Cl)N1O` (stereo not given), for which the Potency is 53.1 µM (active). Take `Cc1ccc(S(=O)(=O)Nc2ccc(NC(=O)Nc3cccc(C(F)(F)F)c3)cc2)cc1`: the molecule was called inactive. For `COc1ccc2nc(NC(=O)c3cccc(OCc4c(C)noc4C)c3)sc2c1`, the call was inactive.

Turning to `Oc1ccccc1-c1cc(-c2ccccc2Cl)[nH]n1`, the call was inactive. The same measure, in the same setting: in the case of `CC1=NN(c2ccc(Cl)cc2)C(=O)C1C(c1cccc(O)c1)c1c(C)[nH]n(-c2ccc(Cl)cc2)c1=O` (stereo not given) it was “inactive”; in that of `O=C(CSc1n[nH]c(-c2ccccc2)n1)c1ccc(O)c(O)c1`, “inactive”. For the molecule `Cc1oc2c(O)c(O)ccc2c(=O)c1-c1cnn(-c2ccccc2)c1`, the call was inactive. For `c1ccc(-c2nc(NCc3cccnc3)c3oc4ccccc4c3n2)cc1`, the outcome was inactive. `N#CC1=C(N)Oc2n[nH]c(-c3cccs3)c2C1C1CCCCC1` (stereo not given): the molecule was called inactive. Take `CSCCC(NC(=O)c1ccc(Cl)cc1)C(=O)OCC(=O)Nc1ccc(C#N)cc1` (stereo not given): the molecule was classed as inactive.

As for `CCCOC(=O)c1ccc(Oc2c(-c3ccc(O)cc3O)n[nH]c2C)cc1`, the call was inactive. Consider `O=C(NC(=S)Nc1ccccc1N1CCCC1)c1ccc([N+](=O)[O-])cc1`, for which the Potency is 66.7 µM (active).

For `Oc1ccc(-c2csc(-c3ccccc3)n2)cc1O`, the result was inactive. As to `Cc1cc(Cl)cc(Cl)c1OCC(=O)NCc1ccco1`, the molecule was classed as inactive. Take `COc1ccc(-c2[nH]ncc2-c2ccc(Cl)cc2)c(O)c1`: the result was inactive. `O=C(/C=C/c1ccc(O)c(O)c1)c1ccc(S(=O)(=O)N2CCCCCC2)cc1`: the outcome was inactive. In the case of `CCc1cc(-c2n[nH]c(C)c2Oc2ccc(C(C)C)cc2)c(O)cc1O`, the molecule was called inactive. As to `Cc1[nH]nc(-c2ccc(O)cc2O)c1Oc1ccccc1`, the outcome was inactive. As for `COc1cc(CNc2ccc(O)cc2)cc(Br)c1OCc1ccccc1F`, the result was inactive. Still for that read-out and setting: for `CCCOC(=O)c1ccc(Oc2cn[nH]c2-c2ccc(OC)cc2O)cc1` the value was “inactive”; for `O=C(Nc1nnc(-c2ccccn2)o1)c1ccc(Br)cc1`, “inactive”.
